# From the supplement of paper PMC12645437, “Orthogonal IMiD-Degron Pairs Induce Selective Protein Degradation in Cells” (ACS Chemical Biology, 2025)
# Over roughly 8,300 sequences, “log2 fold change of degron read counts, EGFP-low vs EGFP+ sorted cells (limma voom), compound-induced degradation” has its median near -1.1; the highest 2% begin near 3.2. The sample as a whole holds a higher share of the highest values than the screen did.
# T1: CRBN, Q96SW2
# T1 chain: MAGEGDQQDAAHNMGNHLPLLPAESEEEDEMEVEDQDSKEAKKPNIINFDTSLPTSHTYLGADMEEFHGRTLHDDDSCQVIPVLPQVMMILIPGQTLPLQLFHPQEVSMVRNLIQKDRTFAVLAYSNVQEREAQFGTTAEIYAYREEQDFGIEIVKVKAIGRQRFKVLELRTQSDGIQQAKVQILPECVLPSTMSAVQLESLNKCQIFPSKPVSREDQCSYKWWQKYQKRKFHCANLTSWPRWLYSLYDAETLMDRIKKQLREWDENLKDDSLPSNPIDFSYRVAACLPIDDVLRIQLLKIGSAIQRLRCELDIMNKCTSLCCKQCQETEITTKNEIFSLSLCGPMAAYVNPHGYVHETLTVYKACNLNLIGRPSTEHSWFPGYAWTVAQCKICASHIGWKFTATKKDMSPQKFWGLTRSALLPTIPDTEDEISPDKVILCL
# Biological target: T1, CRBN, Q96SW2
# Test: log2 fold change of degron read counts, EGFP-low vs EGFP+ sorted cells (limma voom), compound-induced degradation; higher = more compound-induced degradation of the degron-EGFP fusion; degrons are variants of IKZF1/3 zinc finger 2; compound dose not given here
# Conditions: Jurkat, 18 h
# Protocol: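 Pooled library of 8380 IKZF3 ZF2 degron mutants (positions 146-167 varied within the IKZF3 130-189 degron; only the varied core is printed, flanks not printed) fused to EGFP with IRES-mCherry, lentivirally expressed in Jurkat cells. mCherry+ cells were treated with one IMiD compound for 18 h (dose not stated) and FACS-sorted into EGFP-low and EGFP+ populations. Degron sequences were counted by NGS, and log2FC (EGFP-low vs EGFP+) was estimated by limma voom over 3 biological replicates.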
# [1] = compound: compound 19 (5-tert-butyl-thalidomide)
# [2] = compound: compound 22 (5-morpholino-thalidomide)
# [3] = compound: compound 33 (diphenyl IMiD analogue)
# 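Further: pooled lentiviral library of zinc finger degron-EGFP fusions in mCherry-positive Jurkat cells, FACS-sorted after compound exposure, with degron abundance counted by next-generation sequencing.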
Sequence,log2 fold change of degron read counts [1],log2 fold change of degron read counts [2],log2 fold change of degron read counts [3],log2 fold change of degron read counts (compound: thalidomide)
"FSCNQCGRCFTQKGNLLRHIKL [46F_47S_49N_50Q_52G_53R_54C_55F_67L_, Q9UKT9]",-2.78,-2.88,-2.83,-2.73
"FNCPQCGADFTQKGNLLRHIKL [46F_47N_49P_50Q_52G_53A_54D_55F_67L_, Q9UKT9]",-3.44,-3.57,-2.75,-3.69
"FFCNICGAEFTQKGNLLRHIKL [46F_47F_49N_50I_52G_53A_54E_55F_67L_, Q9UKT9]",1.77,1.94,0.373,-0.454
"FSCPICGHQFTQKGNLLRHIKL [46F_47S_49P_50I_52G_53H_54Q_55F_67L_, Q9UKT9]",-2.3,-3.17,-1.53,-1.82
"FSCNQCGRDFTQKGNLLRHIKL [46F_47S_49N_50Q_52G_53R_54D_55F_67L_, Q9UKT9]",-3.12,-4.04,-2.59,-2.97
"LFCNQCGFNCTQKGNLLRHIKL [46L_47F_49N_50Q_52G_53F_54N_55C_67L_, Q9UKT9]",-1.81,-1.88,-1.92,-1.45
"FECNQCGAHFTQKGNLLRHIKL [46F_47E_49N_50Q_52G_53A_54H_55F_67L_, Q9UKT9]",-2.49,-3.01,-2.49,-2.34
"FCCEICGAIFTQKGNLLRHIKL [46F_47C_49E_50I_52G_53A_54I_55F_67L_, Q9UKT9]",1.48,1.57,2.5,1.97
"FQCEICGAIFTQKGNLLRHIKL [46F_47Q_49E_50I_52G_53A_54I_55F_67L_, Q9UKT9]",-0.255,3.16,2.84,3.68
"FMCEICGAIFTQKGNLLRHIKL [46F_47M_49E_50I_52G_53A_54I_55F_67L_, Q9UKT9]",-1.18,-0.577,2.14,0.96
"FICDVCGASFTQKGNLLRHIKL [46F_47I_49D_50V_52G_53A_54S_55F_67L_, Q9UKT9]",-1.49,1.22,0.774,0.427
"FTCEVCGAHFTQKGNLLRHIKL [46F_47T_49E_50V_52G_53A_54H_55F_67L_, Q9UKT9]",-0.0867,0.738,1.47,2.04
"FVCEVCGAHFTQKGNLLRHIKL [46F_47V_49E_50V_52G_53A_54H_55F_67L_, Q9UKT9]",-0.244,1.53,1.35,1.87
"FACEVCGAHFTQKGNLLRHIKL [46F_47A_49E_50V_52G_53A_54H_55F_67L_, Q9UKT9]",3.16,0.662,0.411,-0.296
"FWCEVCGAHFTQKGNLLRHIKL [46F_47W_49E_50V_52G_53A_54H_55F_67L_, Q9UKT9]",3.1,3.92,1.96,0.936
"FRCEVCGAHFTQKGNLLRHIKL [46F_47R_49E_50V_52G_53A_54H_55F_67L_, Q9UKT9]",-1.19,-1.13,0.668,0.202
"FYCEVCGAHFTQKGNLLRHIKL [46F_47Y_49E_50V_52G_53A_54H_55F_67L_, Q9UKT9]",3.12,3.62,2.45,0.916
"LVCEICGFGCTQKGNLLRHIKL [46L_47V_49E_50I_52G_53F_54G_55C_67L_, Q9UKT9]",1.26,1.94,0.702,2.41
"FMCPICGHYFTQKGNLLRHIKL [46F_47M_49P_50I_52G_53H_54Y_55F_67L_, Q9UKT9]",-2.08,-2.18,-1.11,-1.8
"FVCDICGAPFTQKGNLLRHIKL [46F_47V_49D_50I_52G_53A_54P_55F_67L_, Q9UKT9]",1.63,3.29,1.93,2.61
"FQCDICGAPFTQKGNLLRHIKL [46F_47Q_49D_50I_52G_53A_54P_55F_67L_, Q9UKT9]",2.56,3.14,0.968,3.35
"FFCDICGADFTQKGNLLRHIKL [46F_47F_49D_50I_52G_53A_54D_55F_67L_, Q9UKT9]",-0.121,-0.935,-2.01,-2.27
"FYCDICGAPFTQKGNLLRHIKL [46F_47Y_49D_50I_52G_53A_54P_55F_67L_, Q9UKT9]",3.86,3.56,2.02,0.27
"FWCDICGAPFTQKGNLLRHIKL [46F_47W_49D_50I_52G_53A_54P_55F_67L_, Q9UKT9]",2.91,2.32,1.2,-0.538
"FFCDICGAPFTQKGNLLRHIKL [46F_47F_49D_50I_52G_53A_54P_55F_67L_, Q9UKT9]",3.92,3.16,1.06,-0.36
"FCCDICGAPFTQKGNLLRHIKL [46F_47C_49D_50I_52G_53A_54P_55F_67L_, Q9UKT9]",2.7,2.21,0.465,0.477
"FMCNICGAVFTQKGNLLRHIKL [46F_47M_49N_50I_52G_53A_54V_55F_67L_, Q9UKT9]",-1.55,-0.801,1.53,0.369
"FFCEICGHNFTQKGNLLRHIKL [46F_47F_49E_50I_52G_53H_54N_55F_67L_, Q9UKT9]",-2.59,-3.18,-2.38,-2.84
